Source: article PMC4336329 (PLoS ONE, 2015)
In all, about 310,000 compounds went through this assay and about 14,000 (4.5%) showed an effect of 50% or more. The effect is printed as a negative number. The list comes from a sample in which strong results are over-represented; it also holds similar structures and randomly drawn compounds.

molecular target: human ether-à-go-go-related gene (hERG) potassium channel (human, UniProt Q12809); test: primary screen, population patch clamp on CHO cells stably expressing hERG; higher = less effect of the substance
Sequence (Q12809 whole entry, looked up): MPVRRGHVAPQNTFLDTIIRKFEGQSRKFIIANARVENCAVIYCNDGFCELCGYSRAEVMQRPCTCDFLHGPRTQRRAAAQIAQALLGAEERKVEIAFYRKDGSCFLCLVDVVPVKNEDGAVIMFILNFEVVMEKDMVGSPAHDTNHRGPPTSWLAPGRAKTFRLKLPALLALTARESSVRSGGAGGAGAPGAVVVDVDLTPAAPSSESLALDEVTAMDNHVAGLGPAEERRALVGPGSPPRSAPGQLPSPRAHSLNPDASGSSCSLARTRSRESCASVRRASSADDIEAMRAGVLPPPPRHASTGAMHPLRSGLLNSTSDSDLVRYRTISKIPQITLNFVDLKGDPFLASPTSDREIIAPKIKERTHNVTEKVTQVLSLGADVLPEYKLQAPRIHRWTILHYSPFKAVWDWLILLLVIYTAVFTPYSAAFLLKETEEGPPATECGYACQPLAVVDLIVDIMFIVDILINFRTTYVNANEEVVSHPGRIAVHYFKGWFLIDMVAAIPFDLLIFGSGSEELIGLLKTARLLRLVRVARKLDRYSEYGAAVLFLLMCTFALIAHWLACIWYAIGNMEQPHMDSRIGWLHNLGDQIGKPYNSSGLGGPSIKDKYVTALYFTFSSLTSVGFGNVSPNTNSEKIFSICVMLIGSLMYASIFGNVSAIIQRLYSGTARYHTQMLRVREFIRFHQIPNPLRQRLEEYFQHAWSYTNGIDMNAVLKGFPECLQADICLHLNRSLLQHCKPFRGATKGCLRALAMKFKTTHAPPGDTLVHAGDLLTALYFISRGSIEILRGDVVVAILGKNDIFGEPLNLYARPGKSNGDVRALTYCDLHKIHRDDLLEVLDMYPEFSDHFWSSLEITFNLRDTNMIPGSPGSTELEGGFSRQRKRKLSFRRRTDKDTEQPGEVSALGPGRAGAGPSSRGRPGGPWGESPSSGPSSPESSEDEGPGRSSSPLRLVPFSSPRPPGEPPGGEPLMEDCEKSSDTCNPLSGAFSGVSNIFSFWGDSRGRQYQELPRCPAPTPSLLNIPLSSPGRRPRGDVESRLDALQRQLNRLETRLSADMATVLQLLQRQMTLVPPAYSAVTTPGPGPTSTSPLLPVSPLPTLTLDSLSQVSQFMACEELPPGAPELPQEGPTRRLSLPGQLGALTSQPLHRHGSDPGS
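Further: peak tail current of the secondary pulse compared with the same well before compound.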

| Structure (SMILES) | hERG current change (%, negative = inhibition) at 10uM [%] |
| --- | --- |
| COc1ccc(CN2CCN(C(=O)CCC(=O)Nc3nnc(C4CCCCC4)s3)CC2)cc1F | -50.2 |
| Cc1cc(NC(=O)CN2CCN(S(=O)(=O)c3ccc4ccccc4c3)CC2)no1 | -14.7 |
| Cc1ccccc1N1CCN(C2CCCN(C(=O)c3cc[n+]([O-])cc3)C2)CC1 (stereo not drawn) | 9.87 |
| NC(=S)NNc1ccc(Cl)c(Cl)c1 | 16.3 |
| CCOC(=O)c1cnc2ccc(Cl)cc2c1NCCN(C)C | -22.8 |
| O=C(c1ccco1)N1CCN(c2nc(C3CC3)nc3sc4c(c23)CCCC4)CC1 | -29.7 |
| CCCCCCC1CC(C)(/C(C)=N/NC(N)=O)OC1=O (stereo not drawn) | -50.1 |
| CCCCCCc1cc2cc(C(=O)OCC)c(=O)oc2cc1O | 23.3 |
| CCOC(=O)CNC(=O)c1cn(CC(C)C)c(=O)c2cc(OC)c(OC)cc12 | -24 |
| O=C(O)C(=O)O.OCCNCCCCOc1ccc(OCc2ccccc2)cc1 | -32.1 |
| Clc1ccc(CSc2nnc(-c3ccncc3)o2)cc1 | -11.5 |
| COc1cc(C(=O)NC2CCN(Cc3ccccc3)CC2)cc(Cl)c1OC | -44.3 |
| CCCCNC(=O)N(O)C1N(/N=C/c2ccccc2F)C(=S)SC1(C)C (stereo not drawn) | 16.5 |
| CC(=O)NC(Cc1ccccc1C)C(=O)NC1CCN(c2ncccc2[N+](=O)[O-])CC1 (stereo not drawn) | -1.73 |
| COC(=O)CSc1nc(C)c(Oc2ccccc2)c(=O)[nH]1 | 11.6 |
| CC(C)Cc1ccc(CN2CCCC(NC(=O)c3ccoc3)C2)cc1 (stereo not drawn) | -70.9 |
| CNC(=O)/C(=C\C=C\c1ccccc1)NC(=O)c1ccc([N+](=O)[O-])cc1 | -77.6 |
| COc1ccc(NS(=O)(=O)c2cccc(C(=O)NNC(=O)CNC(=O)c3ccco3)c2)cc1 | 12.8 |
| O=C(N/C(=C\c1cccs1)C(=O)N1CCOCC1)c1cccs1 | -9.07 |
| COc1ccccc1OCC(=O)NCCS(=O)(=O)N1CCN(c2ccccc2)CC1 | -44.4 |
| Cc1cc(Nc2ccc(F)c(Cl)c2)n2nc(C)nc2n1 | -18 |

| Structure (SMILES) | hERG current change (%, negative = inhibition) at 10uM [%] |
| --- | --- |
| Cc1ccc(CNC(=O)c2ccc(Cn3cc(-c4ccc(C)cc4)nc3-c3ccncc3)cc2)cc1 | 5.94 |
| CCCSC1=C(C#N)C(c2ccc(O)c(OC)c2)CC(=O)N1 (stereo not drawn) | -45.1 |
| Cc1cc(OCC(O)CN2CCc3ccccc3C2)cc(C(C)C)c1.Cl (stereo not drawn) | -56.2 |
| COc1cc2sc3ccc(C#Cc4ccccn4)cc3c(=O)c2cc1OC | 14.9 |
| COc1cc2c3nnc(-c4ccc(F)cc4)c-3cn(Cc3ccccc3)c2cc1OC | -37.1 |
| CCOC(=O)C1(Cc2ccccc2)CCN(Cc2cc(OC)c3c(c2)OCO3)CC1 | -60.7 |
| CCOC(=O)CN1C(=O)/C(=C/c2ccc(Cl)cc2)Oc2ccccc21 | 2.31 |
| O=C(Cc1cccc(F)c1)N1CCCC(CO)(Cc2ccc(F)cc2F)C1 (stereo not drawn) | -9.84 |
| COc1cccc2sc(N(CCN(C)C)C(=O)c3ccc4c(c3)CCCC4)nc12.Cl | -66.7 |
| CCOC(=O)N1CCN(CC(O)COc2ccc(OC)cc2C(C)(C)C)CC1.Cl (stereo not drawn) | -12 |
| Cc1ccc(N2CC(C(=O)NCc3n[nH]c(=O)c4ccccc34)CC2=O)cc1 (stereo not drawn) | -23.8 |
| NC(=S)N/N=C/c1ccc([N+](=O)[O-])cc1 | -8.06 |
| CC(C)O.CCCC1(CCC)NC(=O)N(CC(=O)N2CCN(C(=O)c3ccco3)CC2)C1=O | 5 |
| CCC(C)(C)n1nnnc1C(c1ccc(OC)c(OC)c1)N1CCN(c2ccc(OC)cc2)CC1.Cl (stereo not drawn) | -15.9 |
| CCn1cc(CN2CCC(n3nccc3NC(=O)CCOc3ccccc3)CC2)cn1 | -12.9 |
| COc1ccccc1C1c2ccc3ccccc3c2Oc2ncn(CCCO)c(=N)c21 (stereo not drawn) | -66.6 |
| CCOC(=O)c1c(NC(=O)CSc2nncn2C)sc(C)c1C | -4.02 |
| COc1ccc(CNC(=O)C(=O)NC2CCC(C)CC2)cc1 (stereo not drawn) | 19.4 |
| CCC(=O)c1ccc(N2CCN(C(=O)c3cccs3)CC2)c(F)c1 | -51.6 |
| O=C(NCCCN1CCC(Cc2ccccc2)CC1)C1CC(=O)N(C2CCCC2)C1 (stereo not drawn) | -34.8 |
| CCS(=O)(=O)N1CCC(C(=O)NCCCN2CCN(c3ccccc3F)CC2)CC1 | -16.3 |

| Structure (SMILES) | hERG current change (%, negative = inhibition) at 10uM [%] |
| --- | --- |
| Cc1ccc[n+](CC(=O)Nc2ccc(C)c(C)c2)c1.[Cl-] | 10.4 |
| CN(C)CCCn1c2c(c(SCC(=O)Nc3ccc4c(c3)OCO4)nc1=O)CCC2 | -10.7 |
| O=C(CCCCn1c(=O)c2ccccc2n(Cc2ccccc2)c1=O)NC1CCN(Cc2ccccc2)CC1 | -67.9 |
| C=CCSc1nccc(-c2nn(-c3ccc(C)cc3)ccc2=O)n1 | -8.82 |
| COc1cc(CCC(=O)N2CCN(c3ccc(N4CCOCC4)nn3)CC2)cc(OC)c1OC | -9.65 |
| CCN1CCN(Cc2nc3cc(NC(=O)COc4ccc([N+](=O)[O-])cc4)ccc3n2C)CC1 | -18.7 |
| O=c1cc(N2CCCCC2)c(-c2ccccc2)nn1Cc1cccc(Cl)c1 | 0.996 |
| Cc1ccc(NC(=O)CCSc2nnc(-c3ccco3)o2)cc1 | 9.02 |
| CNS(=O)(=O)c1cc(O)c2c(S(=O)(=O)NC)cccc2c1 | 11 |
| CC(=O)Nc1ccc(N2C(=O)c3cccc4c(O)ccc(c34)C2=O)cc1 | 13.4 |
| COc1ccccc1NC(=S)N1CCc2cc(OC)c(OC)cc2C1 | -0.62 |
| CC(=O)N1CCCc2cc(S(=O)(=O)N(CC(C)C)CC(C)C)ccc21 | -50.4 |
| CC(C)(C)c1ccc(C(=O)c2c[nH]c(C(=O)NCCCn3ccnc3)c2)cc1 | -71.3 |
| COc1ccc(CNC(=O)CN(c2cccc(OC)c2)S(C)(=O)=O)cc1 | 2.47 |
| Cl.Nc1nonc1C(=O)NCCNCc1cc(Br)ccc1OCc1ccc(F)cc1 | -38.2 |
| O=C(CCc1nc2ccccc2c(=O)[nH]1)N1CCN(c2ccc(F)cc2)CC1 | -68 |
| c1ccc2c(N3CCCC3)nc(-c3ccncc3)nc2c1 | -56.9 |
| Cc1cccc(NC(=O)CSc2nnc(Cn3cnc4ccccc43)o2)c1 | -9.07 |
| CC(=O)N1CCC(N2CCN(c3ccccc3F)CC2)CC1 | 0.444 |
| COc1ccc2no[n+]([O-])c2c1 | 28.1 |
| CCc1ccc(-n2c(SCc3c(C)noc3C)nnc2-c2ccncc2)cc1 | -36.6 |

| Structure (SMILES) | hERG current change (%, negative = inhibition) at 10uM [%] |
| --- | --- |
| CCOC(=O)N1CCN(S(=O)(=O)c2ccc(OC)cc2)CC1 | -4.57 |
| CCS(=O)(=O)c1ccc(C(=O)Nc2cccc(Cl)c2)c(Cl)c1Cl | -3.97 |
| O=C(/C=C/c1ccco1)NC(=S)Nc1ccc(O)c(-c2nc3ccccc3s2)c1 | 13.2 |
| COc1cccc(C2c3[nH]c4ccccc4c3CCN2Cc2ncc[nH]2)c1 (stereo not drawn) | -49.4 |
| O=C(COc1ccc(Br)cc1Cl)NC1CCCCC1 | 9.84 |
| COCCCN(C(=O)c1ccccc1)c1nc(-c2ccc(OC)cc2)cs1 | 18.3 |
| CS(=O)(=O)NNC(=O)Cn1nnc(-c2cc(C(F)(F)F)cc(C(F)(F)F)c2)n1 | 19.7 |
| CC(=O)c1ccc(-c2nc3ccccc3n2C)o1 | 12.7 |
| COC(=O)c1c(N)sc(C(C)=O)c1C | 0.466 |
| Cc1ccc(-n2nc(C(=O)N3CCN(C)CC3)c3c4ccccc4n(C)c3c2=O)cc1 | 5.61 |
| Cc1ccc2[nH]c3c(=O)n(CC(=O)NCc4ccco4)ncc3c2c1 | 21.9 |
| Cc1ccc(C(=O)N/C(=C\c2cccs2)C(=O)NCc2cccnc2)cc1 | -58 |
| CCc1nn(-c2cc(Oc3cccc4ccccc34)nc(-c3ccccc3)n2)c(N)c1C#N | 23.3 |
| COc1ccc2c(-c3ccccc3)cc(N3CCOCC3)nc2c1.O=C(O)C(=O)O | 3.22 |
| CCc1cc(C(=O)N2CCN(C(=O)c3ccco3)CC2)sc1C | 10.6 |
| O=C(O)C(=O)O.c1cc2c(cc1OCCNC1CCCC1)CCC2 | 0.00128 |
| c1ccc2c3c([nH]c2c1)C1(CCNCC1)NCC3 | -6.06 |
| Cn1c(=O)[nH]c(=O)c2c1nc(OC(=O)c1ccccc1)n2CC(O)COc1ccccc1 (stereo not drawn) | 23.2 |
| Cc1ccc(CC2C(=O)N(c3cc(Cl)ccn3)C(=O)C2C)cc1 (stereo not drawn) | -9.63 |
| CCn1c(SCc2ccc(OC)cc2)nnc1-c1ccncc1 | -18.9 |
| CCCC1=[N+](CC(C)=O)CCn2c(C)ccc21.[Br-] | 20.1 |
